These results are taken from PubChem BioAssay (EPA / NIEHS).

Experiment [1] can be described thus: ACEA_ER_80hr: ACEA Biosciences xCELLigence Real-Time Cell Analysis on Estrogen Receptor Agonism for Proliferation (AID 2282667; active = hit-call score of the fitted dose curve at least 0.9, where 1 is the maximum). The settings on record: T47D proliferation, impedance (xCELLigence), 80 h. In outline:
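T47D human breast cells were seeded on electrode plates, monitored overnight, then exposed continuously to compounds in eight-point 1:4 dilutions from 100 uM (max 0.5% DMSO). Impedance-based growth was read at 80 h, fitted upward relative to DMSO.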

Experiment [2] is described as follows: ATG_CRE_CIS: Attagene CIS-FACTORIAL HepG2 Assay for human cAMP Responsive Element (CRE) binding protein 3 (AID 2282926). The note with it: HepG2 CRE cis-reporter, Attagene multiplexed mRNA; actives raise or lower the signal. The gist of the method:
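Capillary electrophoresis of 6-FAM-labelled, HpaI-digested PCR products quantified reporter transcripts. These came from HepG2 transiently transfected with cis-element reporters and exposed to test chemicals for 24 hours, with DMSO defining baseline activity.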

The target of experiment [3] is CCAAT/enhancer-binding protein beta (Homo sapiens) (UniProt P17676). Kind of experiment: ATG_C_EBP_CIS: Attagene CIS-FACTORIAL HepG2 Assay for human CCAAT/Enhancer Binding Protein (C/EBP) beta (AID 2282927). The settings on record: HepG2 Attagene cis-factorial transcription factor reporter; actives raise or lower the signal. In outline: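 HepG2 transiently transfected with multiplexed reporter units under cis-regulatory promoters reporting endogenous C/EBPb activity. After 24 h exposure, reporter mRNA assayed by RT-PCR, fluorescent labelling, HpaI digestion and capillary electrophoresis; bidirectional fitting versus DMSO.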

A short description of experiment [4]: ATG_CMV_CIS: Attagene CIS-FACTORIAL HepG2 Assay for human CMV (Internal Marker) (AID 2282928).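 Note: endpoint acts as a background internal control marker rather than a target.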 The note with it: HepG2 CMV promoter reporter, transcription factor profiling; actives raise or lower the signal. In outline:
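Reporter transcripts from transfected HepG2 cells are isolated after 24 h of chemical dosing, reverse-transcribed and amplified. Fragments labeled with 6-FAM are cut with HpaI and quantified by capillary electrophoresis; DMSO defines baseline.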

Experiment [5] can be described thus: ATG_DR4_LXR_CIS: Attagene CIS-FACTORIAL HepG2 Assay for human Liver X Receptor (LXR), DR4 submotif (AID 2282929). The settings on record: HepG2 Attagene DR4 cis-reporter, mRNA transcription; actives raise or lower the signal. In outline:
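HepG2 cells were transiently transfected with multiple cis-regulated reporter units and dosed for 24 hours. The DR4 reporter mRNA was quantified by RT-PCR, 6-FAM labelling and capillary electrophoresis. Bidirectional fits used DMSO as baseline.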

A short description of experiment [6]: ATG_AP_1_CIS: Attagene CIS-FACTORIAL HepG2 Assay for human Activator Protein 1 (AP-1) (AID 2282931). The note with it: HepG2 Attagene cis-factorial AP-1 reporter mRNA; actives raise or lower the signal. In outline:
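HepG2 cells transiently transfected with cis-element-driven reporter transcription units, dosed for 24 hours. Reporter mRNA measured by RT-PCR, 6-FAM labelling, HpaI digestion and capillary electrophoresis. Bidirectional fitting against DMSO baseline.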

Experiment [7] in a line: ATG_AP_2_CIS: Attagene CIS-FACTORIAL HepG2 Assay for human Activator Protein 2 (AP-2) (AID 2282932). The note with it: HepG2 AP-2 cis-reporter, Attagene transcription factor profiling; actives raise or lower the signal. In outline: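 Read-out: fluorescent reporter mRNA via RT-PCR and capillary electrophoresis, 24 h post-dose in transiently transfected HepG2. Endogenous factors drive cis-promoter reporters; gain or loss of signal fitted bidirectionally against DMSO.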

The nature of experiment [8]: ATG_BRE_CIS: Attagene CIS-FACTORIAL HepG2 Assay for human Bone Morphogenetic Protein (BMP) Response Element (BRE) (AID 2282933). The note with it: HepG2 BMP response element reporter, Attagene transcription factor profiling; actives raise or lower the signal. The gist of the method: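 Multiplexed cis-reporter assay, HepG2, 24 h exposure. mRNA from reporter units quantified via RT-PCR/CE; DMSO baseline; bidirectional curve fit.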

Experiment [9] deals with Retinoic acid receptor alpha (Homo sapiens) (UniProt P10276). Briefly: ATG_DR5_RAR_CIS: Attagene CIS-FACTORIAL HepG2 Assay for human Retinoic Acid Receptor Alpha (RARE), DR5 submotif (AID 2282934).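 For AC50: reporter responds to endogenous RAR alpha beta and gamma in HepG2 not RARA alone.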 The note with it: HepG2 Attagene cis-factorial RARE DR5 reporter, mRNA; actives raise or lower the signal. The gist of the method: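 HepG2 cells transiently transfected with multiplexed reporter units; DR5 cis-element drives reporter through endogenous transcription factors. After 24 h dosing, reporter mRNA quantified by RT-PCR, fluorescent labeling, HpaI digestion and capillary electrophoresis; bidirectional fitting versus DMSO.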

The target in experiment [10] is Transcription factor E2F1 (Homo sapiens) (UniProt Q01094). Kind of experiment: ATG_E2F_CIS: Attagene CIS-FACTORIAL HepG2 Assay for human E2F Transcription Factor 1 (AID 2282935). The settings on record: HepG2 Attagene cis-reporter, E2F reporter RNA transcripts; actives raise or lower the signal. In outline:
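Transient MRTU transfection of HepG2; 24 h compound exposure; RNA → oligo(dT) RT → PCR → FAM label → HpaI cut → CE fluorescence. Gain/loss of signal fit against DMSO.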

Experiment [11] can be described thus: ATG_E_Box_CIS: Attagene CIS-FACTORIAL HepG2 Assay for human Enhancer Box (E-box) (AID 2282936). The note with it: HepG2 E-box cis-reporter transcription, actives raise or lower the signal. In outline: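 Transiently transfected HepG2, endogenous TF-driven reporters, 24 h dosing. Readout: RT-PCR plus capillary electrophoresis of fluorescent reporter fragments. Gain or loss of signal fitted bidirectionally against DMSO baseline.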

The nature of experiment [12]: ATG_M_61_CIS: Attagene CIS-FACTORIAL HepG2 Assay for M61 Transcription Factor (Internal Marker) (AID 2282937). The note with it: HepG2 Attagene CIS-FACTORIAL M61 internal marker reporter; actives raise or lower the signal. The gist of the method:
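HepG2 cells transiently transfected with multiplexed cis-promoter reporter units reporting endogenous transcription factor activity, measured 24 h after dosing. Reporter mRNA quantified by RT-PCR and capillary electrophoresis; bidirectional fit against DMSO baseline.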

Experiment [13] in a line: ATG_EGR_CIS: Attagene CIS-FACTORIAL HepG2 Assay for human Early Growth Response 1 (EGR1) (AID 2282938). The note with it: HepG2 Attagene CIS-FACTORIAL EGR reporter mRNA; actives raise or lower the signal. The gist of the method:
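HepG2 cells transiently transfected with cis-element-driven multiplexed reporter units, dosed for 24 h. EGR1-element reporter mRNA quantified by RT-PCR, 6-FAM labelling, HpaI digestion and capillary electrophoresis; bidirectional fit versus DMSO.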

Experiment [14] is described as follows: ATG_M_19_CIS: Attagene CIS-FACTORIAL HepG2 Assay for M19 Transcription Factor (Internal Marker) (AID 2282939). The note with it: HepG2 Attagene CIS-FACTORIAL M19 internal marker reporter; actives raise or lower the signal. In outline:
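Signals come from fluorescence of labelled reporter-specific PCR fragments resolved by capillary electrophoresis, following 24 h treatment of HepG2 cells transfected with cis-promoter reporter units; activity was fitted in both directions relative to DMSO.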

Experiment [15] is described as follows: ATG_ERE_CIS: Attagene CIS-FACTORIAL HepG2 Assay for Estrogen Response Element (ERE) (AID 2282940). The settings on record: HepG2 ERE cis-reporter, Attagene RNA transcript; actives raise or lower the signal. In outline: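 Fluorescence of capillary-separated, FAM-labelled reporter cDNA fragments indicates reporter mRNA levels in HepG2 cells exposed to chemicals for 24 h. Transient transfection with cis-regulated units; data fitted in both directions against DMSO.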

The nature of experiment [16]: ATG_Ets_CIS: Attagene CIS-FACTORIAL HepG2 Assay for human Erythroblast Transformation Specific (ETS) (AID 2282941). The note with it: HepG2 ETS cis-reporter transcription, actives raise or lower the signal. In outline: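 Bidirectional fit versus DMSO of reporter mRNA signal, detected by RT-PCR and capillary electrophoresis in HepG2 cells transiently transfected with cis-element reporters and dosed 24 h.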

In experiment [17] the target is Hepatocyte nuclear factor 3-beta (Homo sapiens) (UniProt Q9Y261). Kind of experiment: ATG_FoxA2_CIS: Attagene CIS-FACTORIAL HepG2 Assay for human Forkhead box A2 (FOXA2) (AID 2282942). The settings on record: HepG2 cis-reporter transcription factor activity, 24 h; actives raise or lower the signal. The gist of the method: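 HepG2 transiently transfected with a multiplexed cis-promoter reporter library read endogenous FOXA2 activity. After 24 h compound exposure, reporter mRNA was quantified by RT-PCR, HpaI digestion and capillary electrophoresis. Bidirectional fit against DMSO.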

Experiment [18] in a line: ATG_FoxO_CIS: Attagene CIS-FACTORIAL HepG2 Assay for human Forkhead box O (FoxO) (AID 2282943). The settings on record: HepG2 Attagene cis-reporter, FoxO element, mRNA; actives raise or lower the signal. In outline:
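HepG2 cells transiently transfected with cis-element-driven reporter units report endogenous FoxO activity. After 24 h chemical exposure, reporter mRNA quantified by RT-PCR, fluorescent labeling, HpaI digestion and capillary electrophoresis; bidirectional fit versus DMSO.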

In experiment [19] the target is Aryl hydrocarbon receptor (Homo sapiens) (UniProt P35869). Kind of experiment: ATG_Ahr_CIS: Attagene CIS-FACTORIAL HepG2 Assay for human Aryl Hydrocarbon Receptor (Ahr) (AID 2282930). The settings on record: HepG2 AhR cis-factorial reporter transcription; actives raise or lower the signal. In outline: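 HepG2 cells transiently transfected with cis-element-driven multiplexed reporter units; endogenous AhR activity read as reporter mRNA 24 h after dosing, via RT-PCR, 6-FAM labelling, HpaI digestion and capillary electrophoresis. Bidirectional fit relative to DMSO.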

A short description of experiment [20]: ATG_GATA_CIS: Attagene CIS-FACTORIAL HepG2 Assay for human GATA Binding Protein (AID 2282944). The note with it: HepG2 GATA cis-element reporter, Attagene multiplex mRNA; actives raise or lower the signal. The gist of the method:
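After transfecting HepG2 cells with multiple cis-regulated reporter units, chemicals are dosed for 24 h; isolated RNA undergoes RT-PCR and fluorescent labeling before capillary electrophoresis, with activity expressed against DMSO.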

Inconclusive results are not listed. Activity calls are given as the source filed them. Rule for the calls, unless noted: active = hit-call score of the fitted dose curve at least 0.9, where 1 is the maximum; inactive = score below 0.9.

Chain of CCAAT/enhancer-binding protein beta (Homo sapiens) (P17676 whole entry, looked up): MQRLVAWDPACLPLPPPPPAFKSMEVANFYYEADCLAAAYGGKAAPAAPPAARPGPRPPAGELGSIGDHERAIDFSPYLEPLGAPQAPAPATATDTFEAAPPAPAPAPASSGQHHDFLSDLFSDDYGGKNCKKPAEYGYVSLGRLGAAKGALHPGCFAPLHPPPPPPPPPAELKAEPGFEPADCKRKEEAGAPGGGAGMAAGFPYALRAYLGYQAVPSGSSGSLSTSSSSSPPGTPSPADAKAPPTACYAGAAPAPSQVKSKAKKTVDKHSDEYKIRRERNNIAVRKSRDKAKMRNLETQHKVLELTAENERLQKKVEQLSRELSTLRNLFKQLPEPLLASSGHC
Chain of Retinoic acid receptor alpha (Homo sapiens) (P10276 whole entry, looked up): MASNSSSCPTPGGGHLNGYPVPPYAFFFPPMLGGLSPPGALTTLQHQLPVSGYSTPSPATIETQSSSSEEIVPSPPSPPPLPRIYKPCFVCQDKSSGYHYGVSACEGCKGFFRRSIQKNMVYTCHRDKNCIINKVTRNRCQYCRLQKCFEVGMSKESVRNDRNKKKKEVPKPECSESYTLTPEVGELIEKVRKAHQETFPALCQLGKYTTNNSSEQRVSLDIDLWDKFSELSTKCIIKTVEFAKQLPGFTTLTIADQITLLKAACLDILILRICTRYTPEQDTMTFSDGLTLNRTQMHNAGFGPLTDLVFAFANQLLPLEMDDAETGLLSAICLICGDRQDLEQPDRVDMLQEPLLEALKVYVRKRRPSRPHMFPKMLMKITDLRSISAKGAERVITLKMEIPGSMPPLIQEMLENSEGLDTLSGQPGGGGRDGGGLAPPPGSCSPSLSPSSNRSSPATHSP
Chain of Hepatocyte nuclear factor 3-beta (Homo sapiens) (Q9Y261 whole entry, looked up): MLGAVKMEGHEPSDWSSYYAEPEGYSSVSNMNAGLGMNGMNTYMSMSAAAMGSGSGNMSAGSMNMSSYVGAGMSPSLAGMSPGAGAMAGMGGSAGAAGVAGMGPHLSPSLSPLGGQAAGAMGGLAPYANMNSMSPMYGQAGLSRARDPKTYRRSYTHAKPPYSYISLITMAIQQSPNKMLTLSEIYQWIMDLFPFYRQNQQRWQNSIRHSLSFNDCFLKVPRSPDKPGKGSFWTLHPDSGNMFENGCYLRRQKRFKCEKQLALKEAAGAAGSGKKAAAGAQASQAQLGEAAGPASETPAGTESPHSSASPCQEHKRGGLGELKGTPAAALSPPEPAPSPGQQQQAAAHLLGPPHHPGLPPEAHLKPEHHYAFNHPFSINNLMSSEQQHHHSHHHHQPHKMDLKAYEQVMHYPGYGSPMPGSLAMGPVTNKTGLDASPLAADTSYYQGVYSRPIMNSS
Chain of Transcription factor E2F1 (Homo sapiens) (Q01094 whole entry, looked up): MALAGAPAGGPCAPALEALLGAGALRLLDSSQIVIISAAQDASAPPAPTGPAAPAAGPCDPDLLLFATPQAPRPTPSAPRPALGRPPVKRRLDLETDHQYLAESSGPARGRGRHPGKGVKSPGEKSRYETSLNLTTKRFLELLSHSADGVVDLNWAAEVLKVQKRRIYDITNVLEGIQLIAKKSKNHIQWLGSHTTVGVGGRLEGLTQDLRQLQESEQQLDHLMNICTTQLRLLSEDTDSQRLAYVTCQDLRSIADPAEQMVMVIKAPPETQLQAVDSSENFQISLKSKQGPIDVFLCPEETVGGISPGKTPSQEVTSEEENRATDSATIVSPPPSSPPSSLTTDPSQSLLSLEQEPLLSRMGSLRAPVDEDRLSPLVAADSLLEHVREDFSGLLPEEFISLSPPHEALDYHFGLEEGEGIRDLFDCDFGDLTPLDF
Chain of Aryl hydrocarbon receptor (Homo sapiens) (P35869 whole entry, looked up): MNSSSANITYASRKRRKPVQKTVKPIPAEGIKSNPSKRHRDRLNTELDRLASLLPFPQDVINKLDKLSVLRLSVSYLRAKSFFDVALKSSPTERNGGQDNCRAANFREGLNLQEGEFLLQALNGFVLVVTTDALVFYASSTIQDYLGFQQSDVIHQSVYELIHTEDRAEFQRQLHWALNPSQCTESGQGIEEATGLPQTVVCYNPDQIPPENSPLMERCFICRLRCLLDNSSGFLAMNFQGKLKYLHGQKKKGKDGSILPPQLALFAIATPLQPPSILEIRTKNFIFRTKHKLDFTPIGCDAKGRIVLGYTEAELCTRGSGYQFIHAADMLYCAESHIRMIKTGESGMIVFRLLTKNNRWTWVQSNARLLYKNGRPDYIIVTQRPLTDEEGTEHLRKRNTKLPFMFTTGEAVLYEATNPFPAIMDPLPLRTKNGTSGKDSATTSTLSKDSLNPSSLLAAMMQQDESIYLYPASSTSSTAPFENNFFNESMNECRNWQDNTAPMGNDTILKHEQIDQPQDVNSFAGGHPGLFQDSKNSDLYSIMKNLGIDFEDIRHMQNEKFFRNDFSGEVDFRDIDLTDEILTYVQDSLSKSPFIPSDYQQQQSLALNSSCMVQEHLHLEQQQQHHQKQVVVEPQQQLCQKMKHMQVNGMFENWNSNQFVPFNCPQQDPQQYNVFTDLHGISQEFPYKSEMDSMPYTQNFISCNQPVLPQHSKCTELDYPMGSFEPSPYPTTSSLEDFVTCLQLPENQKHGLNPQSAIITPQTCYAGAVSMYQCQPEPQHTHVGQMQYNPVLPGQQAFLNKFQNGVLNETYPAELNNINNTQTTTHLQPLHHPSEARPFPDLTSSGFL

As usually defined, the AC50 is the concentration at which the activity in the assay is half-maximal. As to `O=C(O)C(F)(F)OC(F)(F)C(F)(F)OC(F)(F)C(F)(F)OC(F)(F)F`, the values for the AC50 in experiment [1], in experiment [4] and in experiment [6] were 13.2 µM (active), 66.5 µM (active) and 66.5 µM (active), respectively. The compound was called inactive in experiment [2], in experiment [3], in [5], in experiment [7], in experiment [8] and in experiment [9]. Besides, the result in experiment [10], in experiment [11], in experiment [12], in experiment [13], in [14] and in [15] was inactive. In addition, the call in experiment [16], in experiment [17] and in experiment [18] was inactive.

As for `CCCC(=O)OCC(COC(=O)CCC)OC(=O)CCC`, the result in [1], in experiment [2], in experiment [3], in experiment [5], in [6] and in experiment [7] was inactive. Further, the result in experiment [10], in experiment [11], in experiment [12], in experiment [13], in experiment [15] and in experiment [16] was inactive. Also, the compound was called inactive in experiment [17] and in [18]. For the same compound, the AC50 in experiment [4] was 69.3 µM (active); in experiment [8], 57.5 µM (active); in experiment [9], 37.5 µM (active).

For the compound `OCC(O)CC(F)(F)C(F)(F)C(F)(F)C(F)(F)F` (stereo not drawn), the compound was called inactive in experiment [1], in [2], in [3], in [4], in experiment [5] and in [19]. Further, the call in [7], in experiment [8], in experiment [9], in experiment [10], in experiment [11] and in [12] was inactive. Besides, the result in experiment [13], in experiment [14], in experiment [15], in [16], in [17] and in experiment [18] was inactive. Also, the call in experiment [20] was inactive.

Turning to `COC(F)(C(F)F)C(F)(F)F` (stereo not drawn), the outcome in experiment [1], in experiment [2], in experiment [3], in experiment [4], in experiment [5] and in [19] was inactive. Moreover, the result in [7], in experiment [8], in [9], in experiment [10], in experiment [11] and in experiment [12] was inactive. The call in experiment [13], in [14], in experiment [15], in experiment [16], in experiment [17] and in [18] was inactive. In addition, in [20], the call was inactive.
